DRD3 agonist = qHTS of D3 Dopamine Receptor Agonist: qHTS | D3R DiscoveRx beta-arrestin cells, luminescence, 90 min | max activation, % | 410,000 tested, 0.58% active | AID 652048, 2013; in the data active = max activation above about 30%; also: 0% is about no effect
Target sequence (P35462 whole entry, looked up): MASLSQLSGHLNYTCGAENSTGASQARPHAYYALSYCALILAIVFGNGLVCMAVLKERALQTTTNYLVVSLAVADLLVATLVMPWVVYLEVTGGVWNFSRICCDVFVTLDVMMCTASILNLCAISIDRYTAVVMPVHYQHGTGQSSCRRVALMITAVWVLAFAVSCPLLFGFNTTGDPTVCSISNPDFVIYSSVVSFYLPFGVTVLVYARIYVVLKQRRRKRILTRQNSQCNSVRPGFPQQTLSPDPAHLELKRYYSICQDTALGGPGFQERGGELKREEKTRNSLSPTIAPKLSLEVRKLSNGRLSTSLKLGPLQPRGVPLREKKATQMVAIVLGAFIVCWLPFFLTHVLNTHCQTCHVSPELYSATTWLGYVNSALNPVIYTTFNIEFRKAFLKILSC
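Cells at 1500/well, incubated overnight, then treated with pinned compounds (dopamine as control) for 90 min at 37 degrees C. DiscoveRx reagent added for 30 - 60 minutes at room temperature; luminescence read.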
PTAP TSG101 blk = qHTS Assay for Iinhibitors of HIV-1 Budding by Blocking the Interaction of PTAP/TSG101; Tumor susceptibility gene 101 protein (Homo sapiens), Q99816; Fluorescence polarization, FITC-PTAP peptide / Tsg101 binding; Potency, µM (doses to about 115 µM), for inactives: at the highest dose activity change, negative = inhibition, usual class: inhibitors; 340,000 tested, under 10 active; AID 493005, 2010; active = well fitted inhibition curve with a large enough effect in the main read-out, with a control signal flat, not every such curve was filed as active; inconclusive = small, poorly fitted or top-dose-only effect, or effect the other way, or a change in a side signal; inactive = no such curve, though single readings can be large or run the other way; also: potency is read from the fitted curve at half-maximal effect; % of control where 0% means no effect
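Steps: Tsg101 binding domain dispensed (10 uM final), compounds pinned in DMSO, FITC-labeled PTAP-motif peptide added (50 nM final); after 20 min binding at room temperature, polarization measured.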
Mm-Cpn inhibitor = Inhibitors of TCP-1 ring complex (TRiC) of Methanococcus maripaludis (MmCpn): qHTS; 330,000 tested, 0.031% active; purified Mm-Cpn ATPase, ADP Transcreener TR-FRET; Chaperonin Mm-Cpn (Methanococcus maripaludis); Potency, µM (series often up to 76.9 µM), for the others: at the highest dose activity, negative = inhibition, usual class: inhibitors; active = well fitted inhibition curve with a large enough effect; inconclusive = small, poorly fitted or top-dose-only effect; also: potency is read from the fitted curve at half-maximal effect; % is scaled to controls: 0 for no effect and ±100 for the full control effect; nearly all actives have a fitted effect of over 80% in size
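Purified archaeal chaperonin (25 nM final) was preincubated with compound for 10 min at 37°C, then ATP (10 uM final) was added for 30 min at 37°C in Tris pH 7.4/KCl/MgCl2/DTT buffer. ADP was quantified by HTRF Transcreener TR-FRET.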
Rango dissoc inh = qHTS Assay for Inhibitors of RanGTP induced Rango (Ran-regulated importin-beta cargo) - Importin beta complex dissociation. Snurportin-1 (Homo sapiens) + GTP-binding nuclear protein Ran (Homo sapiens) + Importin …. Biochemical FRET Rango-importin beta, RanGTP-induced dissociation. Potency, µM (titrated, usually from 46.1 µM), for the others: at the top dose activity change, negative = inhibition. 340,000 tested, 0.071% active. AID 540253, 2011; also: potency is read from the fitted curve at half-maximal effect; % of control where 0% means no effect; nearly all actives have a fitted effect of over 45% in size
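Two FRET readings bracket the reaction: one 5 min after compound meets Rango–importin beta, another 45 min after RanGTP-RCC1 (0.6 uM Ran, 0.2 uM RCC1, 2 mM GTP) is added. Only the second defines inhibition.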
Rango complex inh = qHTS Assay for Inhibitors of Rango (Ran-regulated importin-beta cargo) - Importin beta complex formation; 340,000 tested, 0.031% active; Potency, µM (top dose mostly 92.2 µM), without a hit: top-dose inhibition of complex formation; Rango CFP/YFP FRET sensor + importin beta, 45 min;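 also: potency is read from the fitted curve at half-maximal effect; 0% = DMSO wells and 100% = buffer wells lacking importin beta; nearly all actives have a fitted effect of over 15% in size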
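FRET biosensor Rango (snurportin 1 IBB between N-terminal EYFP and C-terminal Cerulean), 50 nM in PBS/1 mM DTT/0.02% Tween-20/0.1% BSA, preincubated 5 min RT with compound; 0.125 microM importin beta added, 45 min RT, CFP/YFP FRET ratio read.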
D3 antag = qHTS of D3 Dopamine Receptor Antagonist: qHTS; max response, negative = inhibition, %; 360,000 tested, 2.5% active; D3R cells, DiscoveRx beta-arrestin luminescence, antagonist mode; active compounds read low; D(3) dopamine receptor (Homo sapiens), P35462; in the data active = max response below about -50%; inconclusive = no clear call, values can overlap the other calls; also: % is scaled to controls: 0 for no effect and ±100 for the full control effect
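Cells plated overnight at 1500 cells/well, then exposed to library compounds with dopamine controls for 90 minutes at 37 degrees C. DiscoveRx reagent added for 30–60 minutes at room temperature; luminescence read, quantitative HTS format.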
Starred values were filed as active, the others as inactive; ? = inconclusive; nt = not tested or not shown. Shown are actives, neighbours in structure and some others; about 2.9% of the full set was active somewhere. Unless noted, calls follow the shape of the full dose curve.

SMILES | DRD3 agonist | PTAP TSG101 blk | Mm-Cpn inhibitor | Rango dissoc inh | Rango complex inh | D3 antag
CCOc1ccc(/C(O)=C/C(=O)C(=O)Nc2ccc(S(=O)(=O)NC(C)=O)cc2)cc1 | -9.8 | -6.3% | -0.4% | 4.6% | 2.2% | -60.0*
COc1cc(/C=C/c2ccc3cccc(O)c3n2)cc(Cl)c1OC | -17.0 | -4.1% | -0.8% | -1.3% | -3.1% | -51.6*
Cc1cccn2c(=O)c3cc(C(=O)NCCc4ccccc4)c(=N)n(Cc4ccco4)c3nc12 | -16.4 | 0.6% | 0.8% | ? | ? | -100.4*
S=c1[nH]ncn1/N=C/c1ccc(Br)cc1 | -9.6 | -6.0% | 1.8% | 0.5% | -0.9% | -108.8*
COc1ccc(NC(=O)N2CCC(C(=O)c3ccc(F)cc3)CC2)cc1 | 16.3 | -7.2% | 0.5% | 8.4% | -1.3% | 10.5
Cc1cccnc1C(NC(=O)C1CCN(Cc2cn(C)c3ccccc23)CC1)c1ccc(Cl)cc1 (stereo not given) | -22.7 | nt | nt | nt | nt | -65.2*
O=C(COC(=O)Cc1cccc(F)c1)NCCc1ccccc1 | 5.6 | -2.1% | -2.4% | -2.1% | 4.0% | -13.9
COc1ccc(C(=O)NCC(c2ccc(Cl)cc2)N2CCCCC2)cc1 (stereo not given) | -16.9 | nt | nt | nt | nt | nt
COc1ccc(NS(=O)(=O)c2cc(NC(=O)c3ccccn3)ccc2OC)cc1Br | -1.6 | -2.4% | -7.6% | 3.9% | -3.4% | -50.5*
CCOc1ccc(CCNC(=O)c2c3c(nc4ccccc24)C(=O)N(C2CCCCC2)C3)cc1 | -2.3 | nt | nt | nt | nt | nt
COc1ccc(CNC(=O)c2[nH]c(C(F)(F)F)nc2-c2ccccc2)cc1OC | -8.5 | nt | nt | nt | nt | -57.6*
O=C(CN1CCN(C/C=C/c2ccccc2)CC1)NC(=O)NC1CCCCC1 | -5.5 | -0.8% | -14.3% | 8.2% | -1.9% | -65.4*
COc1ccc(C(CNC(=S)NCc2ccccc2)N2CCCC2)cc1 (stereo not given) | -34.8 | -1.3% | -11.2% | 9.6% | 2.4% | -57.8*
Cc1ccc(C(=O)Nn2cnnc2)cc1 | 6.6 | -5.7% | -11.4% | 6.1% | 0.7% | 5.9
COc1ccc(C(CNC(=O)c2cccc(S(=O)(=O)N(C)c3ccccc3)c2)N2CCCC2)cc1 (stereo not given) | -24.7 | 1.1% | -2.8% | -0.2% | 0.7% | -66.0*
O=C(CN1CCN(Cc2ccccc2)CC1)NC(=O)NC1CCCCC1 | -1.1 | -7.4% | -1.6% | 15.8% | -1.0% | -2.5
CN(C)c1ccc(NC(=O)CCN2CCN(c3ccccn3)CC2)cc1 | 95.2* | 0.6% | -1.3% | 5.2% | 7.0% | -4.4
COc1ccc(N2CCN(Cc3nc4scc(-c5ccccc5)c4c(=O)[nH]3)CC2)cc1 | -1.2 | -6.9% | 2.9% | 12.2% | -0.2% | -15.9
Cc1c(C(=O)NCc2ccccc2C(F)(F)F)sc(=O)n1Cc1ccc2ccccc2c1 | 6.4 | nt | nt | nt | nt | 5.5
O=C(NCCN1CCOCC1)c1cc2sccc2n1Cc1ccc(Cl)cc1 | -33.5 | -1.9% | -8.0% | -12.8% | 4.3% | -95.8*
COc1ccc(C(CNS(=O)(=O)c2ccc(NC(C)=O)c(OC)c2)N2CCCCC2)cc1 (stereo not given) | -7.8 | -1.3% | -0.3% | 2.4% | 0.2% | 8.9
CCOC1(OCC)OC(c2ccccc2)=C(C#N)C(C=Cc2ccccc2)C1(OCC)OCC (stereo not given) | 1.0 | nt | nt | nt | nt | -22.0
Cc1cc(C(=O)Nc2ccc3c(c2)OCCO3)ccc1[N+](=O)[O-] | -11.0 | 1.2% | 0.1% | 0.2% | 3.8% | -62.5*
Cc1ccc(Cc2nc3ccccc3nc2SCC(=O)Nc2ccc3c(c2)OCO3)cc1 | 0.1 | nt | nt | nt | nt | nt
